In PubChem BioAssay AID602261 (Sanford-Burnham Center for Chemical Genomics, 2012) one finds inhibition data, which are given here for 25 molecules.

In all, about 360,000 compounds went through this assay and about 2,400 (0.67%) were called active.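 How the source made its calls: active means compounds whose normalised, plate-corrected inhibition of enzyme fluorescence in the single-dose primary screen is 50% or more; inactive means the rest.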 The entries come from a sample that favours actives as a whole.

For this assay, the target named is Fatty acid synthase (Homo sapiens) (UniProt P49327). Briefly: inhibition of human FAS-TE enzyme activity – biochemical, fluorescence intensity, uHTS, primary screen (AID 602261).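 Further: 0% = DMSO with enzyme and 100% = substrate without enzyme.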 As to conditions: recombinant FAS-TE, OMFH fluorogenic substrate, fluorescence endpoint; at 15 µM; stronger effect = higher value.
Chain of Fatty acid synthase (Homo sapiens) (P49327 whole entry, looked up): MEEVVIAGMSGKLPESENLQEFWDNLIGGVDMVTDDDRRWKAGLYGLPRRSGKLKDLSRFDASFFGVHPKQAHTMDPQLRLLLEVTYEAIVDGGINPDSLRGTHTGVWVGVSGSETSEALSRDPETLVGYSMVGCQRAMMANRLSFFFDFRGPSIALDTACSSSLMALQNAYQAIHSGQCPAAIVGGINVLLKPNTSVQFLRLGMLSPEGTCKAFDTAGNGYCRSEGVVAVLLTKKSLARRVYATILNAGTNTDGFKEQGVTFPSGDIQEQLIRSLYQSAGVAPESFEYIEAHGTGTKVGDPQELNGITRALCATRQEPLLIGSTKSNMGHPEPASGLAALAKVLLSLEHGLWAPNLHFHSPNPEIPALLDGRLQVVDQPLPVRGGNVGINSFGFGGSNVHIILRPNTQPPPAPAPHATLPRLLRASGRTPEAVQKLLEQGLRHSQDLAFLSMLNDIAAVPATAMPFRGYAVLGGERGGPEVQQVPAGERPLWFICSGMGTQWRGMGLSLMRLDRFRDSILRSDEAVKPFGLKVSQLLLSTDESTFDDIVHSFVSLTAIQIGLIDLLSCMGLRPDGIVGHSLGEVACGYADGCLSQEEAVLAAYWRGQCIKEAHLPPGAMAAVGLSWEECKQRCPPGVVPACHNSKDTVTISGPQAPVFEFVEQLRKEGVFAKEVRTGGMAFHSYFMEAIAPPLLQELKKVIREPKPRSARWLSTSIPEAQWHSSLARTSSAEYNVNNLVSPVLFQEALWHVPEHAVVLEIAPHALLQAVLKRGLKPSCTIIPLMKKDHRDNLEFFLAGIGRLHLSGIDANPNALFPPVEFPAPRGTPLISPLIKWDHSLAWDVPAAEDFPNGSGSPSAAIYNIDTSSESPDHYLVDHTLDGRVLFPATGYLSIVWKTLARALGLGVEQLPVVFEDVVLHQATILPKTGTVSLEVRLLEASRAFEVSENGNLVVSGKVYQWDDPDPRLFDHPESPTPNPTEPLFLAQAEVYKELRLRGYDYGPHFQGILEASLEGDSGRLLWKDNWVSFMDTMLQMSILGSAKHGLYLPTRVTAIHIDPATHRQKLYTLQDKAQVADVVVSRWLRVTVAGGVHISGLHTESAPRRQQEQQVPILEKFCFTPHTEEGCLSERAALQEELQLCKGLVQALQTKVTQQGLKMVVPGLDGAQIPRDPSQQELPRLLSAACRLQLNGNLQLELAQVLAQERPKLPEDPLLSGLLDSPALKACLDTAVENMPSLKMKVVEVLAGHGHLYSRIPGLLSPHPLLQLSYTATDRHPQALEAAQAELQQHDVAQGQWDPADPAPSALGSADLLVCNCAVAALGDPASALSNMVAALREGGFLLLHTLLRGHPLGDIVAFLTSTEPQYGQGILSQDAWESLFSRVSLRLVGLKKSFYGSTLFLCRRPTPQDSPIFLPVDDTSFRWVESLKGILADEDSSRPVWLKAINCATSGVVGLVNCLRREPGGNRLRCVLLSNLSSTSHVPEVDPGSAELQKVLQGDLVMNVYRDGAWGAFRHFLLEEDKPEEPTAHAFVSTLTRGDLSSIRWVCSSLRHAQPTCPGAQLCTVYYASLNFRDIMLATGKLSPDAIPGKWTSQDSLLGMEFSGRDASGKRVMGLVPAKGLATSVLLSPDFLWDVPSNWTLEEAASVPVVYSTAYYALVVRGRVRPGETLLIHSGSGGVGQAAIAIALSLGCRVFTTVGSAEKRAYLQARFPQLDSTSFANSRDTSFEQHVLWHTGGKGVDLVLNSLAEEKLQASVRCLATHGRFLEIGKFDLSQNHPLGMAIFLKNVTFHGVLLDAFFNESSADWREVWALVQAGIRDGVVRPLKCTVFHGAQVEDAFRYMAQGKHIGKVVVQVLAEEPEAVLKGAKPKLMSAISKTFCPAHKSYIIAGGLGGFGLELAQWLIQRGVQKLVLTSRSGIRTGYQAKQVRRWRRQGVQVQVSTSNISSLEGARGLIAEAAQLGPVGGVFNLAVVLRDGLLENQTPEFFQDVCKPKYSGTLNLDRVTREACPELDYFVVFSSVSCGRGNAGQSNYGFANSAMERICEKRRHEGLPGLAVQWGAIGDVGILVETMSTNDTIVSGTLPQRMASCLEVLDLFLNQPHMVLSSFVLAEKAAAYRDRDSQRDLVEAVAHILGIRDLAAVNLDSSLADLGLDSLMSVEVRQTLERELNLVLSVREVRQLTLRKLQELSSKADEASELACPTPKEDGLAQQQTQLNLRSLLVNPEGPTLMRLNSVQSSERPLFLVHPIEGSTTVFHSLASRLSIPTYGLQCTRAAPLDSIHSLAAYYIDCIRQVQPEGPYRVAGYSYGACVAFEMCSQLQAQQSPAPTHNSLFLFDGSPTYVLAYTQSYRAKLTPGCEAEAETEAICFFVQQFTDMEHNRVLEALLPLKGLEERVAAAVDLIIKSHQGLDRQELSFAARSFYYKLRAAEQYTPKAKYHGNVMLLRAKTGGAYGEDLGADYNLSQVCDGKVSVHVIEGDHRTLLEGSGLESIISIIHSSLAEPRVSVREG
As for `Cc1cc(C)c2nc(-c3cccnc3)cc(C(=O)Nc3ccc(S(=O)(=O)Nc4onc(C)c4C)cc3)c2c1`, the inhibition is -0.1% (inactive).

For the molecule `Cc1ccc(C2=NN(C(=O)COc3ncnc4ccccc34)C(c3ccco3)C2)cc1` (stereo not given), the inhibition is 8.9% (inactive).

Take `COc1ccc(-c2csc3ncnc(Oc4ccc5c(C)cc(=O)oc5c4)c23)cc1`: the inhibition was -2.5% (inactive).

In the case of `O=C(NCc1ccccc1)C1CCCN(c2nc3ccsc3c(=O)s2)C1` (stereo not given), the inhibition was -1.5% (inactive).

As to `CCC(C)NC(=O)C1CCCN(C(=O)NC2CCCCC2)C1` (stereo not given), the inhibition was -6.1% (inactive).

As to `Cc1noc(C)c1NC(=O)Nc1ccc2c(c1)C(=O)N([C@H](C)CO)C[C@H](C)[C@@H](CN(C)C(=O)Nc1ccccc1)O2`, the inhibition is -5.3% (inactive).

For `Cc1c(Cl)c([N+](=O)[O-])nn1Cc1ccc(C(=O)N/N=C\c2cc(Cl)ccc2O)o1`, the inhibition was 36.1% (inactive).

For the molecule `CC(C)[C@@H]1COC(c2cccc(C3=N[C@H](C(C)C)CO3)c2)=N1`, the inhibition is 1.1% (inactive).

In the case of `O=C(COC(=O)c1ccccc1Cl)NC1CCCCCCC1`, the inhibition is 8.2% (inactive).

Consider `O=C(NC(C(=O)NCCN1CCOCC1)C12CC3CC(CC(C3)C1)C2)C1CCCCC1` (stereo not given), for which the inhibition was -6.3% (inactive).

On to `O=C(CC(c1ccccc1)c1ccccc1)NCC(O)c1ccc([N+](=O)[O-])cc1` (stereo not given), for which the inhibition is 50.4% (active).

For the molecule `CCN(CCO)C(=S)Nc1cc(C(=O)OC)ccc1C(=O)OC`, the inhibition is -10.4% (inactive).

With `O=C(NCC1CCCCC1)c1cc(S(=O)(=O)N2CCCCC2)ccc1N1CCOCC1`, the inhibition was 3.8% (inactive).

As to `CCOc1ccc(C(=O)NC2CCN(CC(=O)NCc3cccs3)CC2)cc1`, the inhibition is -3.1% (inactive).

Turning to `O=C(NCC(O)c1ccc([N+](=O)[O-])cc1)C1CCCCC1` (stereo not given), the inhibition is -3.9% (inactive).

Turning to `COc1cc(-c2noc(C3CCCN(S(=O)(=O)c4cccc(Cl)c4)C3)n2)cc(OC)c1OC` (stereo not given), the inhibition was 50.7% (active).

Consider `CCCCCc1c(Cc2ccccc2)ncn1CCc1ccccc1OC`, for which the inhibition was 11% (inactive).

In the case of `O=C(c1ccc2c(c1)N(Cc1ccc(F)cc1)C(=O)c1ccccc1S2(=O)=O)N1CCN(c2ccccn2)CC1`, the inhibition is 56.9% (active).

Turning to `CCC1NC(=O)c2cccnc2-n2c1nc1ccc(C)cc1c2=O` (stereo not given), the inhibition is -5.4% (inactive).

In the case of `COc1cc(OC)cc(-c2cc3nc(C4CCN(C(=O)OC(C)(C)C)CC4)cc(=O)n3[nH]2)c1`, the inhibition is -5.7% (inactive).

For `CC(C)(C)c1ccc(/C=C/C(=O)NC2CCS(=O)(=O)C2)cc1` (stereo not given), the inhibition was -0.6% (inactive).

In the case of `CC1CN(C(=O)c2cc(COc3c(F)cccc3F)on2)CCN1C` (stereo not given), the inhibition is -5.4% (inactive).

On to `Cc1ccc(NC(=O)c2nc[nH]c2C(=O)N[C@@H](CCCCNC(=O)OC(C)(C)C)C(=O)OC(C)(C)C)cc1`, for which the inhibition is 75.3% (active).

Take `O=C(c1ccco1)N1CCN=C1SCc1cccc(Cl)c1`: the inhibition is 5.3% (inactive).

With `O=c1ccc2c(-c3ccccc3S(=O)(=O)O)c3ccc(O)c(O)c3oc-2c1O`, the inhibition was 54.8% (active).
